GLP1R inv ag = GLP-1 receptor (human) inverse agonism | AID 624417 | HEK293 GLP-1R CRE-luciferase, luminescence, 24 h; GLP-1R form is constitutively active | P43220 | Potency, µM (doses to about 38.3 µM), most hits filed as inhibitors | 410,000 tested, 1.6% active; further: nearly all actives have a fitted effect of over 55% in size
Target sequence (P43220 whole entry, looked up): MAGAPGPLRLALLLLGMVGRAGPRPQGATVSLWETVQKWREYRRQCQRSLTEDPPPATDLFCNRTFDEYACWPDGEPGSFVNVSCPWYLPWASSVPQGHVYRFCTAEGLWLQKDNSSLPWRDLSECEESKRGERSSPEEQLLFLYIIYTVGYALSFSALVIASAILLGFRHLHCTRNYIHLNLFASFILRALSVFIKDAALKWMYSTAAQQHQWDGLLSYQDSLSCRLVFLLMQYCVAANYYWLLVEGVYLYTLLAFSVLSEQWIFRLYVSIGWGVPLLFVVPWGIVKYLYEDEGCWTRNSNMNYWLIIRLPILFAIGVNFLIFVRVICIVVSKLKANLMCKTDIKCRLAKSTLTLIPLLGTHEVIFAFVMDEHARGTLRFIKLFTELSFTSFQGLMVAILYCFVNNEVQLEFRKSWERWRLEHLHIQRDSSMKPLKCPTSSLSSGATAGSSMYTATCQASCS
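HEK293 cells stably co-expressing constitutively active GLP-1R and a cAMP-responsive luciferase reporter were seeded in DMEM with 10% Nu serum, given compounds after 12 h, and incubated 24 h at 37 deg C. Luminescence was then read.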
GLP1R ag = agonists of human GLP-1 receptor; P43220; HEK293 GLP-1R CRE-luciferase, luminescence, 4-6 h; cells express a hypersensitive GLP-1R form; Potency, µM (top dose mostly 45.6 µM), usual class: activators; 380,000 tested, 0.007% active
Mm-Cpn inhibitor = inhibitors of Methanococcus maripaludis chaperonin TRiC (MmCpn). purified Mm-Cpn ATPase, ADP Transcreener TR-FRET. Potency, µM (doses to about 76.9 µM), usual class: inhibitors. 330,000 tested, 0.031% active; further: nearly all actives have a fitted effect of over 80% in size
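ATP (10 uM final) was added to archaeal chaperonin (25 nM final) after 10 min exposure to test compound at 37°C; after 30 min further incubation, ADP was detected by competitive TR-FRET.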
CCT chaperon mod = modulators of cytosolic chaperonin (CCT/TRiC) activity | purified chaperonin ATPase assay, HTRF ADP detection, 30 min | activity change, % (test concentration not listed), hits read low | 360,000 tested, 0.3% active | AID 651819; in the data active means activity change below about -30%
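Enzyme 40 or 20 nM (batch-dependent) in Tris pH 7.4/KCl/MgCl2/DTT; cpd 76 uM single point; ATP 10 uM; 30 min 37 °C; Transcreener ADP HTRF detection, 30 min RT; ratio 665/615.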
uPA surface inh = blocks generation of uPA at the cell surface; AID 540303; cell surface uPA generation assay, qHTS; Potency, µM (top dose mostly 38.3 µM), usual class: inhibitors; 330,000 tested, 0.31% active; active means well fitted inhibition curve with a large enough effect; inconclusive means small, poorly fitted or top-dose-only effect; inactive means no such curve, though single readings can be large or run the other way; tested in mouse RAW 264.7 cells; further: nearly all actives have a fitted effect of over 55% in size
GLP1R cytotox = cytotoxicity counter-screen for GLP-1 receptor inverse agonists; HEK293 cAMP-luciferase reporter cells, luminescence, 24 h; Potency, µM (highest dose often 38.3 µM), most hits filed as inhibitors; 410,000 tested, 0.13% active;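 further: loss of luciferase light is scored as toxicity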
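MLSMR compounds, 24 hr on cells at 37 deg C/5% CO2; luminescence after luciferase reagent (12 min RT). Inhibition counted as the undesired cytotoxic outcome.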
Numbers stand for hits; i = inactive; ? = inconclusive; nt = not tested or not shown. Sampled rows, rich in hits. Any-hit rate of the full collection: about 2.2%. Unless noted, the call rests on the fitted dose curve; in most records, active means well fitted curve in the direction sought with a large enough effect; inconclusive means small, poorly fitted or top-dose-only effect, or another doubt; inactive means no such curve, though single readings can be large; an effect the other way counts as inactive or inconclusive.

SMILES | GLP1R inv ag | GLP1R ag | Mm-Cpn inhibitor | CCT chaperon mod | uPA surface inh | GLP1R cytotox
Cc1ccc2c(c1)C(=O)C(=O)N2Cc1ccc(OC(C)C)cc1 | 1.1µM | nt | nt | nt | nt | ?
O=c1c2ccccc2n2c(-c3ccc(Cl)cc3)nnc2n1CCc1ccccc1 | i | nt | nt | nt | nt | i
COC(=O)c1ccc(/C=N/OCC(=O)NC2CCCCCCC2)cc1 | 13µM | i | i | i | i | i
CC1CCc2nc3ccccc3c(C(=O)OCC(=O)NC3CCS(=O)(=O)C3)c2C1 (centres undefined) | i | i | i | i | i | i
CC[C@@]12C(=O)N(c3cccc(F)c3)C(=O)N1[C@H](c1ccc(F)cc1)[C@@H]1C(=O)N(C3CCCCC3)C(=O)[C@@H]12 | ? | i | i | i | i | i
CCN(CC)S(=O)(=O)c1cccc(NC(=O)CNc2cccc(S(=O)(=O)N3CCCC3)c2)c1 | ? | i | i | i | ? | i
O=C(Oc1c(-c2ccccc2)oc2ccccc2c1=O)c1ccccc1 | 5µM | i | i | i | i | i
COc1ccccc1OCCCCN1CCN(C(c2ccccc2)c2ccccc2)CC1 | 4.5µM | i | i | i | i | ?
N#CC(c1cccc(Cl)c1)c1ccc2c(C(F)(F)F)cc(C(F)(F)F)nc2n1 (centres undefined) | 3.2µM | i | nt | i | i | i
COCCn1c(C)cc(C(=O)CSc2nnc(C)s2)c1C | 1.3µM | i | nt | i | i | i
CC(C)Oc1ccc(CN2CCCC(CO)(Cc3ccc(F)cc3)C2)cc1 (centres undefined) | 11µM | i | i | i | i | i
Cc1ccc(-c2nnn3c2nc(NCc2ccc4c(c2)OCO4)c2ccccc23)cc1 | i | i | nt | nt | nt | i
CCN1CCN(C(=O)Cn2nc(-c3ccc(Cl)cc3)ccc2=O)CC1 | 2.8µM | i | i | i | i | i
Cc1cc(C)cc(-n2ncc3c2CCCC3NC(=O)c2ccccc2N2CCOCC2)c1 (centres undefined) | ? | i | i | i | i | i
CC(C)(C)c1ccc(C(=O)NC2(C(F)(F)F)NC(=O)N(CCc3ccccc3)C2=O)cc1 (centres undefined) | 13µM | i | nt | nt | nt | i
COc1cc(C(=O)NCCCc2nc3ccccc3n2CC(C)C)cc(OC)c1OC | i | i | nt | nt | nt | i
COc1ccc([C@@H]2CC=C(C(=O)O)[C@H](c3cccc(Cl)c3)N2S(=O)(=O)c2ccccc2C)cc1 | ? | i | i | i | i | i
CCOc1ccccc1/C=N\Nc1cnn(Cc2ccccc2)c(=O)c1Cl | 7.9µM | i | i | i | i | i
COc1ccccc1OCC(=O)NC1CCCc2ccccc21 (centres undefined) | 11µM | i | i | i | i | i
COc1cccc(CNC(=O)Nc2cc(C(=O)NCc3cccc(F)c3)ccc2N2CCCC2)c1 | ? | nt | nt | nt | nt | i
COc1cc(/C=C(\C#N)C(=O)N2CCc3ccccc32)ccc1O | i | i | i | i | i | i
CCOP(=O)(OCC)C(NC(=O)Nc1cccc(Cl)c1)c1ccccc1 (centres undefined) | 7.94µM | i | i | i | i | i
C=CCNC(=O)C1CCN(c2cc(C)nc(-c3ccccc3)n2)CC1 | i | i | i | i | i | i
CC1=Nc2cc(C(=O)NCCCN3CCOCC3)ccc2Sc2c(C)ccc(C)c21 | 8.9µM | i | i | i | i | i
Cc1cccc(NC(=O)Cn2c(=O)n(CCCCCC(=O)NCc3ccc4c(c3)OCO4)c(=O)c3sccc32)c1 | i | nt | nt | nt | nt | i
SMILES | GLP1R inv ag | GLP1R ag | Mm-Cpn inhibitor | CCT chaperon mod | uPA surface inh | GLP1R cytotox
COC(=O)[C@]12CCC(C)(C)C[C@@H]1[C@@H]1C(=O)C=C3[C@@]4(C)C=C(C#N)C(=O)C(C)(C)[C@@H]4CC[C@@]3(C)[C@]1(C)CC2 | nt | i | nt | nt | nt | nt
CC[C@H](C)[C@H]1O[C@]2(CC[C@@H]1C)C[C@@H]1C[C@@H](C/C=C(\C)[C@H](O[C@@H]3C[C@H](OC)[C@H](O[C@@H]4C[C@H](OC)[C@@H](O)[C@H](C)O4)[C@H](C)O3)[C@@H](C)/C=C/C=C3\CO[C@@H]4[C@H](O)C(C)=C[C@@H](C(=O)O1)[C@]34O)O2 | nt | i | nt | nt | nt | nt
CCN(C(=O)c1ccc2c(c1)N(Cc1cccc(Cl)c1)C(=O)c1ccccc1S2=O)c1ccccc1 (centres undefined) | 10µM | nt | nt | nt | nt | i
CCc1ccccc1N(C)C(=O)c1cc2c(=O)oc3ccccc3c2s1 | ? | i | nt | nt | nt | i
COc1cc([C@@H]2c3cc4c(cc3[C@@H](O[C@@H]3O[C@H]5CO[C@H](C)O[C@H]5[C@H](O)[C@@H]3O)[C@H]3COC(=O)[C@H]23)OCO4)cc(OC)c1OP(=O)(O)O | nt | i | nt | nt | nt | nt
COc1ccc(/C=C2\OC(=O)c3c(OC)cccc32)cc1OC | i | 5.01µM | i | i | i | i
O=C(Nc1ccccc1)C1=C(c2ccccc2)S(=O)(=O)CCS1(=O)=O | i | i | i | -55 | i | ?

Assay outcomes: PubChem, National Center for Advancing Translational Sciences (NCATS)
